Source: PubChem BioAssay AID1892 (NMMLSC, 2009)
About 140 (2.4%) of roughly 5,900 compounds were called active. No stated cut-off is given here; in the data, active means binding response below about 16% or above about 210%; inactive means in between. Only a selection was taken, and actives are over-represented in it overall.

What follows are compounds tested against Mitogen-activated protein kinase kinase kinase 2 (Homo sapiens) (UniProt Q9Y2U5) (assay: wildtype MEKK2 PB1-MEK5 interaction enhancers or blockers – biochemical, single concentration, multiplex bead flow cytometry, confirmation (AID 1892)). Details: Alexa488-MEK5 binding to MEKK2 WT, at 10 µM, actives lie on both sides.

Binding response (% of control), inactive:
Cc1cccc(CN2CCC(CNC(=O)Nc3ccc(F)c(Cl)c3)CC2)c1 126%
COC(=O)c1c(NC(=O)COC(=O)[C@@H](NS(=O)(=O)c2ccccc2)C(C)C)sc2c1CCC2 96%
O=C(c1ccco1)N1CCN(c2cccc(Cl)c2)CC1 93%
CN(C)CCCN(C(=O)c1ccc(S(=O)(=O)N2CCCc3ccccc32)cc1)c1nc2ccc(F)cc2s1 198%
COc1cc(CC(=O)N/N=C/c2ccccc2)c([N+](=O)[O-])cc1OC 99%
CCN(CC)C(=O)CC(c1ccc2c(c1)OCO2)c1c(OC)cc(OC)c2c(-c3ccccc3)cc(=O)oc12 (stereo not given) 99%
Cc1ccccc1OCC(=O)Nc1ccc(N2CCN(C(=O)C(C)C)CC2)c(Cl)c1 93%
CCCCOC(=O)c1ccc(N2C(=O)CC(N3CCN(C/C=C/c4ccccc4)CC3)C2=O)cc1 (stereo not given) 124%
Cc1ccc(S(=O)(=O)NC(=O)N2CCCC(C)(C)C2)cc1 101%
Cc1cn(COC/C=C/c2ccccc2)c(=O)[nH]c1=O 103%
Cc1ccc(C(=O)NC(=S)Nc2ccc3[nH]c(=O)[nH]c3c2)cc1C 101%
Cc1cccc(-c2ncc(CN3CCC(CO)(CCCc4ccccc4)CC3)cn2)c1 131%
Cn1c(=NC(=O)CSCC(=O)N2CCOCC2)sc2ccccc21 90%
COc1ccc(CCn2c(NN=C3CCCC3)nc3c2c(=O)[nH]c(=O)n3C)cc1 102%
CC(=O)Nc1ccc(N2CCOCC2)c(C(=O)Nc2cccc(C)c2)c1 102%
CC1(C)OC(=O)N2CCc3ccccc3C21C (stereo not given) 101%
COc1ccc(C2CC(c3cccs3)=NN2c2nc(C)c(C(C)=O)s2)cc1OC (stereo not given) 82%
COc1ccccc1CC(=O)Nc1ccc([N+](=O)[O-])cc1OC 100%
Cc1no[n+]([O-])c1COc1ccccc1/C=C1\NC(=S)NC1=O 99%
COCCN1C=C2C(=O)C(C)(OC(=O)C3CCCC3)C(=O)C=C2C=C1c1ccsc1 (stereo not given) 96%
COc1ccc(C(=O)NCC(=O)N/N=C/c2ccc([N+](=O)[O-])o2)cc1OC 92%
COCC(C)NC(=O)COc1nncc2ccccc12 (stereo not given) 96%
CNC(=O)/C(=C\C=C\c1ccccc1)NC(=O)c1ccc([N+](=O)[O-])cc1 99%
CCOC(=O)C(NS(=O)(=O)c1ccc(C)cc1)(C(F)(F)F)P(=O)(OCC(C)C)OCC(C)C (stereo not given) 90%
COc1ccccc1N1CCN(CCCCOc2ccc(F)cc2)CC1 109%
